Measurements reported in PubChem BioAssay (NCI).
This is part of a sample that, as a whole, favours compounds with a hit. Of some 79,000 tested, about 15% had one in any assay. Active and inactive are the calls of the source. No stated cut-off is given here; in the data, active means growth inhibition above about 70%; inactive means the rest.

Assays:
[1] = NCI Yeast Anticancer Drug Screen. Data for the rad52 strain (AID 147);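 further: 0% = growth of vehicle-treated control cultures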; details: S. cerevisiae rad52 mutant growth inhibition, active compounds read high
Method in brief: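 Measured: yeast growth inhibition. System: strain with a defined DNA damage repair alteration. Reference: vehicle-treated control cultures.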

[2] = NCI Yeast Anticancer Drug Screen. Data for the wt1 strain (AID 149);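 further: 0% = growth of vehicle-treated wt1 cultures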; details: S. cerevisiae wt1 strain (SPY 50644) growth inhibition, active compounds read high
Method in brief: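 Using yeast strain wt1, compound-induced growth inhibition was determined against vehicle-treated cultures.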

[3] = NCI Yeast Anticancer Drug Screen. Data for the rad50EPP+ strain (AID 151);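 further: 0% = growth of vehicle-treated control cultures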; details: S. cerevisiae rad50 mutant strain, active compounds read high
Method in brief: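 One strain with a rad50 alteration (rad50EPP+) was compound-treated, its growth then compared to that of vehicle controls.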

[4] = NCI Yeast Anticancer Drug Screen. Data for the mgt1 strain (AID 153); details: S. cerevisiae mgt1 mutant growth inhibition, active compounds read high
Method in brief: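 After exposure of the mgt1 yeast mutant to compound, growth was measured and reported as inhibition compared with vehicle controls.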

[5] = NCI Yeast Anticancer Drug Screen. Data for the rad50 strain (AID 155);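 further: 0% = growth of vehicle-only cultures of the same strain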; details: S. cerevisiae rad50 strain growth inhibition, active compounds read high
Method in brief: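 Relative growth inhibition (compound vs vehicle) was measured in yeast with a defined repair-gene alteration.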

[6] = NCI Yeast Anticancer Drug Screen. Data for the sgs1 mgt1 strain (AID 161);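 further: 0% = growth of cultures given vehicle only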; details: S. cerevisiae sgs1 mgt1 strain, active compounds read high
Method in brief: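 Read-out: growth inhibition vs vehicle controls. Cells: mutant yeast strain deficient in DNA damage repair.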

[7] = NCI Yeast Anticancer Drug Screen. Data for the CLN2oe strain (AID 163);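 further: 0% = growth of vehicle-only control cultures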; details: S. cerevisiae CLN2oe strain, active compounds read high
Method in brief: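 Here, growth inhibition in a cell-cycle-altered yeast strain after compound exposure was quantified against vehicle control growth.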

[8] = NCI Yeast Anticancer Drug Screen. Data for the cln2 rad14 strain (AID 165);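 further: 0% = growth equal to vehicle treated cultures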; details: S. cerevisiae cln2 rad14 strain, active compounds read high
Method in brief: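 Growth of compound-exposed yeast (cln2 rad14 genotype) measured and expressed as inhibition relative to vehicle.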

[9] = NCI Yeast Anticancer Drug Screen. Data for the bub3 strain (AID 167); details: S. cerevisiae bub3 mutant strain, active compounds read high
Method in brief: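 Screening used yeast with an engineered genetic alteration affecting cell cycle control. Compound-exposed cultures were compared with vehicle cultures, and reduced growth was taken as inhibition.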

[10] = NCI Yeast Anticancer Drug Screen. Data for the wt2 strain (AID 169);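 further: 0% = growth of vehicle-treated yeast cultures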; details: S. cerevisiae wt2 strain growth inhibition, active compounds read high
Method in brief: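 Genetically defined yeast strains from a DNA-repair/cell-cycle panel were used. Compound-exposed yeast growth was measured, and the inhibition was calculated relative to vehicle treatment.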

[11] = NCI Yeast Anticancer Drug Screen. Data for the mlh1 strain (AID 171);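 further: 0% = growth of vehicle-treated control cultures of the same strain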; details: S. cerevisiae mlh1 strain growth inhibition, active compounds read high
Method in brief: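 Here the genetically defined yeast mutant is grown with each compound, and the extent to which its growth falls below that of vehicle-exposed cells is reported.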

[12] = NCI Yeast Anticancer Drug Screen. Data for the sgs1 strain (AID 173);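 further: 0% = growth of vehicle-only control cultures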; details: S. cerevisiae sgs1 mutant, active compounds read high
Method in brief: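 Relative growth inhibition, referenced to vehicle, was determined in a yeast strain with a defined alteration affecting DNA damage repair or cell cycle control after compound exposure.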

[13] = NCI Yeast Anticancer Drug Screen. Data for the mlh1 rad18 strain (AID 175); details: S. cerevisiae mlh1 rad18 strain growth inhibition, active compounds read high
Method in brief: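 In this whole-cell yeast screen, a strain with altered DNA damage repair is challenged with compound, and its growth is measured against matched vehicle-treated controls.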

[14] = NCI Yeast Anticancer Drug Screen. Data for the rad18 strain (AID 177); details: S. cerevisiae rad18 mutant growth inhibition, active compounds read high
Method in brief: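 Screen uses a yeast strain with a defined lesion in DNA damage repair; compound effect is read as loss of growth compared to untreated vehicle cultures.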

[15] = at 5.0 µM (retest, dose inferred, filed as 0.5)
[16] = at 50.0 µM (retest, dose inferred, filed as 5.0)

Measured: growth inhibition

O=C(N=Nc1cc(Cl)ccc1Cl)NNc1cc(Cl)ccc1Cl
inactive: [1]; at 1.2 µM -2% | [1]; at 3.7 µM -4% | [1]; at 11.0 µM -3% | [1]; at 33.0 µM -2% | [1]; at 100.0 µM 2% | [2]; at 1.2 µM -2% | [2]; at 3.7 µM 0% | [2]; at 11.0 µM -1% | [2]; at 33.0 µM 0% | [2]; at 100.0 µM 4% | [3]; at 1.2 µM -1% | [3]; at 3.7 µM -3% | [3]; at 11.0 µM -1% | [3]; at 33.0 µM -3% | [3]; at 100.0 µM 4% | [4]; at 1.2 µM -3% | [4]; at 3.7 µM -4% | [4]; at 11.0 µM 17% | [4]; at 33.0 µM -12% | [4]; at 100.0 µM 2% | [5]; at 1.2 µM -2% | [5]; at 3.7 µM -2% | [5]; [15] -2% | [5]; at 11.0 µM -23% | [5]; at 33.0 µM -1% | [5]; at 100.0 µM 3% | [6]; [15] 3% | [6]; at 50.0 µM 66.5% | [7]; at 1.2 µM 0% | [7]; at 3.7 µM -7% | [7]; at 11.0 µM 0% | [7]; at 33.0 µM 0% | [7]; at 100.0 µM 9% | [8]; [15] 39% | [9]; at 1.2 µM -1% | [9]; at 3.7 µM 2% | [9]; [15] -30% | [9]; at 11.0 µM 3% | [9]; at 33.0 µM -7% | [9]; at 50.0 µM 60.1% | [9]; at 100.0 µM -6% | [10]; at 1.2 µM -1% | [10]; at 3.7 µM -3% | [10]; at 11.0 µM -2% | [10]; at 33.0 µM -1% | [10]; at 100.0 µM 2% | [11]; at 1.2 µM -1% | [11]; at 3.7 µM -5% | [11]; at 11.0 µM -3% | [11]; at 33.0 µM -1% | [11]; at 100.0 µM 1% | [12]; at 1.2 µM -2% | [12]; at 3.7 µM -1% | [12]; at 11.0 µM -1% | [12]; at 33.0 µM -1% | [12]; at 100.0 µM 1% | [13]; [15] 5% | [13]; at 50.0 µM 68.9% | [14]; at 1.2 µM -4% | [14]; at 3.7 µM -3% | [14]; at 11.0 µM -6% | [14]; at 33.0 µM -21% | [14]; at 100.0 µM 3%
active: [5]; [16] 76% | [5]; at 50.0 µM 74.4% | [6]; [16] 73% | [8]; [16] 82% | [8]; at 50.0 µM 71.8% | [9]; [16] 81% | [13]; [16] 86%
